An excerpt weighted towards active compounds, which were near 2.2% of everything screened.
M18AAP inhibitor: PfM18AAP inhibitors, malaria aminopeptidase, primary screen, biochemical, QFRET, recombinant enzyme; AID 1822, 2009; M18 aspartyl aminopeptidase (Plasmodium falciparum 3D7); 290,000 tested, 1.2% active; H-Glu-NHMec fluorogenic cleavage; inhibition, % at 7.35 µM;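 active = inhibition above the campaign mean inhibition over all tested compounds plus 3 SD, cut at about 28% in these data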;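 also: 0% = plate median of test compound wells and 100% = 2 mM ZnCl2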
PLC-beta3 inh: human PLC-beta3 inhibitors, primary screen, biochemical, fluorescence; 1-phosphatidylinositol 4,5-bisphosphate phosphodiesterase beta-3 (Homo sapiens), Q01970; Purified PLC-beta3, fluorogenic substrate; inhibition, % at 12.2 µM; 370,000 tested, 0.18% active; AID 720704, 2013; in the data active = inhibition above about 11%;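 also: 0% = median of compound wells on plate and 100% = full blocker control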
NPR2 activator: human GC-B receptor activators, primary screen, HEK293 GC-B cells, cGMP TR-FRET, EC30 CNP. 370,000 tested, 0.11% active. AID 1920062, 2024. 0% at EC30 CNP, 100% saturating CNP. activation, % at 10 µM;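 active = activation at 10 µM reaching about 35% in either raw or pattern-adjusted values, limit read from the data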
Target sequence (P20594 whole entry, looked up): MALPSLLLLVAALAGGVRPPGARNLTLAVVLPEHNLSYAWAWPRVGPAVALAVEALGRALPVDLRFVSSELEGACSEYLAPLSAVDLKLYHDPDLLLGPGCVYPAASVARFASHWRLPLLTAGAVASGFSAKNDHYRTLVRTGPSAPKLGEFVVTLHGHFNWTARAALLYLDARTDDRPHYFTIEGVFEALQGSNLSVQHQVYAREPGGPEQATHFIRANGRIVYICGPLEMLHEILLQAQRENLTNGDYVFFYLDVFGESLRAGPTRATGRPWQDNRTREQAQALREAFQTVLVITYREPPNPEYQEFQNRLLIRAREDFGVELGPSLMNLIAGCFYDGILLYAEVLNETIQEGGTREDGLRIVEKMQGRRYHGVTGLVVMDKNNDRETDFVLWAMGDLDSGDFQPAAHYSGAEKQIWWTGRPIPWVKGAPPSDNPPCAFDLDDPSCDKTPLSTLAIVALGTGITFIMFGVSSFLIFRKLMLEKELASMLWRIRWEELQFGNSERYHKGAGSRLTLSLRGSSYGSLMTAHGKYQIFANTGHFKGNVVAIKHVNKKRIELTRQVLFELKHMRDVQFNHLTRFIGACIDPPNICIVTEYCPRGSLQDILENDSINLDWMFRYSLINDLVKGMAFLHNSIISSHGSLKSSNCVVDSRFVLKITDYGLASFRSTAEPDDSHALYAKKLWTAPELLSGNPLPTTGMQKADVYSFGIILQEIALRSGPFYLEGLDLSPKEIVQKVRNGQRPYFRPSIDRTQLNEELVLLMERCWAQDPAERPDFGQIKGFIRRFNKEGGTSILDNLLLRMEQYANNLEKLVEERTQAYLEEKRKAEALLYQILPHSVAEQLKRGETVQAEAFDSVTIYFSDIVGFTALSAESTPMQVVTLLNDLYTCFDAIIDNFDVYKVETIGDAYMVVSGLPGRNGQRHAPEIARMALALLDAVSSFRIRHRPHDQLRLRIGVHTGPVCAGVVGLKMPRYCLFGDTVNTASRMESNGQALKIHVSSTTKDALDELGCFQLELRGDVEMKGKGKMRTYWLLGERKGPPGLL
GC-A act: GC-A stimulated cGMP production enhancers – HEK293 GC-A cells, cGMP TR-FRET, EC30 ANP, primary screen. Atrial natriuretic peptide receptor 1 (Homo sapiens), P16066. 0% at EC30 ANP, 100% saturating ANP. activation, % at 10 µM. 370,000 tested, 0.14% active; in the data active = activation above about 40%
Rce1 inhib: yeast Rce1p protease inhibitors, primary screen, biochemical, fluorescence, cell-free homogeneous; 290,000 tested, 0.27% active; calls only; yeast membranes, quenched prenylated peptide cleavage fluorescence;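 active = fall in fluorescence gain of 50% or more versus controls, with final raw signal at or below 3038400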;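 also: plate controls were neutral control wells for no effect and wells lacking membranes for full effect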
PLC-gamma1 inh: PLC-gamma1 enzyme inhibitors, primary screen, biochemical, fluorescence, purified enzyme; fluorogenic substrate; inhibition, % at 12.2 µM; AID 720700, 2013; 370,000 tested, 0.84% active
PLCgamma1 ctr: PLC-gamma1 enzyme inhibitors, counter-screen for PLC-beta3 inhibitor project, biochemical, fluorescence | shares compounds with PLC-gamma1 inh | purified PLC-gamma1, fluorogenic substrate | inhibition, % at 12.3 µM | 3,300 tested, 3.1% active | AID 743258, 2014
PLCbeta3 conf: PLC-beta3 inhibitor confirmation, biochemical, fluorescence, purified enzyme; shares compounds with PLC-gamma1 inh; fluorogenic substrate fluorescence; inhibition, % at 12.3 µM; 3,300 tested, 1% active; AID 743261, 2014; in the data active = inhibition above about 11%
Starred values were filed as active, the others as inactive; i = inactive; · = no result given. Rule as the data show it, unless noted: active = inhibition above about 9.5%; inactive = the rest.

SMILES	M18AAP inhibitor	PLC-beta3 inh	NPR2 activator	GC-A act	Rce1 inhib	PLC-gamma1 inh	PLCgamma1 ctr	PLCbeta3 conf
CCCOc1ccccc1N/C(N)=N/c1nc(C)cc(C)n1	-2	-2	0	-4	·	3	·	·
Cc1nc(NCc2ccccc2)sc1C(=O)Nc1ccccc1	4	4	0	3	i	-1	·	·
O=S1(=O)c2ccc(N3CCCC3)cc2Oc2ccccc2CN1Cc1cn(Cc2ccc(Cl)cc2)nn1	·	4	-1	1	·	4	·	·
CCCCC(=O)c1ccc(O)cc1	-10	1	3	3	i	1	·	·
Cc1cccc(NCC(=O)N/N=C\c2cccn2C)c1	4	-6	1	-3	i	11*	-249	-1
CCOC(=O)N1CCN(C(=O)C[C@H]2C[C@@]3(C(=O)OC)C(=C[C@H](C(C)(C)C)O[C@@H]3C)N(CCc3ccc(OC)c(OC)c3)C2=O)CC1	·	2	5	2	·	-2	·	·
CCC(C)NC(=O)c1cn(CC)c2cc(N3CCN(C)CC3)c(F)cc2c1=O (stereo not drawn)	-6	-20	4	0	i	-11	·	·
CC1CCC(C(C)C)C(OCC(O)C[N+]2(C)CCCCC2)C1 (stereo not drawn)	2	0	2	0	i	11*	-3	-1
Cc1cc(Oc2ccc([N+](=O)[O-])cc2)nc(N2CCOCC2)n1	0	7	4	0	i	12*	-1	-7
Brc1cnc(OCc2ccccc2)nc1OCc1ccccc1	·	12*	-2	-7	·	8	-7	-6
O=c1[nH]ncc(N/N=C\c2cccnc2)c1Cl	-8	-8	-3	-1	i	0	·	·
CCOC(=O)N1C(=O)C2(CCCCC2)N(c2ccccc2Cl)C1=S	-15	2	-3	-4	i	11*	-2	1
COc1ccc(NS(=O)(=O)c2cc(NC(=O)c3cccnc3Cl)ccc2N2CCCC2)cc1	2	0	-1	-11	i	10*	2	-7
CCOC(=O)c1ccccc1NC(=O)CN(c1ccccc1OC)S(C)(=O)=O	0	11*	-2	-9	i	7	-3	-6
COc1cc(/C=N/Nc2nc(N3CCCC3)nc(N3CCCC3)n2)ccc1O	-5	-4	4	6	i	0	·	·
COC(=O)[C@]12C[C@H](CC(=O)NCc3cccs3)C(=O)N(CCC3=CCCCC3)C1=C[C@H](C(C)(C)C)O[C@@H]2C	·	2	-1	2	·	2	·	·
CSCC[C@H](NC(=O)CCn1nnc2ccccc2c1=O)C(=O)O	3	12*	8	6	i	11*	6	8
O=C(CN1CCCC1)NC12CC3CC(CC(C3)C1)C2	0	1	3	4	i	1	·	·
O=C(O)c1cccc(NC(=O)c2ccccc2)c1	·	8	2	-3	·	11*	-2	1
COc1ccccc1C(=O)CSc1n[nH]c(N)n1	-2	11*	1	3	i	4	-2	1
O=[N+]([O-])c1ccc(NCCCO)c(S(=O)(=O)N2CCOCC2)c1	6	-3	8	4	i	4	·	·
CCS(=O)(=O)c1nc(S(=O)(=O)c2ccc(C)cc2)c(N2CCN(C)CC2)s1	-2	-5	2	-4	i	9.8*	0	-1
CCS(=O)(=O)N1CCC(C(=O)NCCCN2CCC(Cc3ccccc3)CC2)CC1	-18	1	1	2	i	11*	-2	-2
Cc1cc(C)cc(NC(=O)CCNC(=O)c2ccc([N+](=O)[O-])cc2)c1	-3	-3	-4	0	i	10*	-8	-6
COc1ccc(C(CCNCc2ccc(F)cc2)c2ccc(F)cc2)cc1 (stereo not drawn)	-6	4	-18	-21	i	5	·	·
SMILES	M18AAP inhibitor	PLC-beta3 inh	NPR2 activator	GC-A act	Rce1 inhib	PLC-gamma1 inh	PLCgamma1 ctr	PLCbeta3 conf
CCN(CC)S(=O)(=O)c1ccc(NC(=O)COC(=O)CCc2cc(OC)c(OC)c(OC)c2)cc1	-7	11*	0	-4	i	8	-3	-3
COc1ccc(CN2C(=O)N3Cc4ccccc4C3CS2(=O)=O)cc1 (stereo not drawn)	·	0	-1	-4	·	0	·	·
O=C(NCc1ccco1)c1ccc(Br)c(S(=O)(=O)N2CCCCC2)c1	-11	9	6	2	i	11*	-2	1
COc1ccc(CCNC(=O)C2CC(=O)N(C3CCCCC3)C2)cc1OC (stereo not drawn)	2	-2	7	1	i	11*	-1	0
COc1ccc(CCN(C(=O)C(F)(F)F)C(C(=O)NC2CCCCC2)c2cccs2)cc1 (stereo not drawn)	-5	1	-10	-13	i	0	·	·
O=C(OCC#CCSc1nnc(-c2cccs2)o1)c1ccc(F)cc1	·	-6	-5	2	·	1	·	·
Cc1ccc(C(=O)COC(=O)COc2ccccc2[N+](=O)[O-])s1	·	0	0	-2	·	5	·	·
Cc1ccc(NC(=S)NCCC(c2ccccc2)c2ccccc2)c(C)c1	1	-2	-3	-8	i	5	·	·
COC(=O)C1=C(C)N(Cc2cccc(C(F)(F)F)c2)C(=NCc2ccc3c(c2)OCO3)NC1c1cccc(F)c1 (stereo not drawn)	·	4	-22	-23	·	2	·	·
COc1ccc(S(=O)(=O)Nc2ccc(N(C)C(C)=O)cc2)cc1	5	2	-3	2	i	0	·	·
CCCCCCCCNS(=O)(=O)CC1NCc2ccccc21 (stereo not drawn)	·	-9	-1	-1	·	-8	·	·
Cc1ccc(-n2nnnc2SCC(=O)NCC2(N3CCOCC3)CCCCC2)cc1	·	-10	2	0	·	9.7*	-8	-1
Cc1ccc(-n2c(N)c(C(=O)N3CCOCC3)sc2=S)cc1	13	-21	8	4	i	6	·	·
NC(CCc1ccccc1)c1csc(NC(=O)NCCc2ccccc2)n1 (stereo not drawn)	·	-1	-12	-10	·	4	·	·
CC(C)CC(=O)Nc1cccc(NC(=O)CC(C)C)n1	0	-3	3	-1	i	10*	-8	-7

High-throughput results from PubChem BioAssay.
